# NR2F2 inh = NR2F2 transcriptional activity inhibitors, primary screen, cell-based, luciferase reporter, HEK293T, luminescence; COUP transcription factor 2 (Homo sapiens), P24468; HEK293T NGFI-A luciferase reporter; inhibition, % at 8.6 µM; hit rate 0.7% among 370,000;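 active means inhibition above a per-plate cutoff, mean inhibition of test wells between control levels plus 3 SD, cut at about 38% in these data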;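 further: cells cotransfected with COUP-TFII expression vector driving the NGFI-A reporter; 0% = median of COUP-TF2 test wells and 100% = reporter-only cells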
# SRC3 inh = SRC3 coactivator transcriptional activity inhibitors, primary screen, cell-based, luminescence | Nuclear receptor coactivator 3 (Homo sapiens), Q9Y6Q9 | hit rate 0.17% among 360,000 | HEK293 GAL4-SRC3 luciferase reporter | AID 588352, 2011 | inhibition, % at 3.6 µM;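 active means inhibition above a per-campaign cutoff, the mean of all compounds plus 3 SD, cut at about 60% in these data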;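 further: 0% = DMSO-treated cells and 100% = gossypol-treated cells at 36 µM; higher means less SRC3-driven luciferase light from the GAL4 reporter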
# Target sequence (Q9Y6Q9 whole entry, looked up, the tested form may be a part): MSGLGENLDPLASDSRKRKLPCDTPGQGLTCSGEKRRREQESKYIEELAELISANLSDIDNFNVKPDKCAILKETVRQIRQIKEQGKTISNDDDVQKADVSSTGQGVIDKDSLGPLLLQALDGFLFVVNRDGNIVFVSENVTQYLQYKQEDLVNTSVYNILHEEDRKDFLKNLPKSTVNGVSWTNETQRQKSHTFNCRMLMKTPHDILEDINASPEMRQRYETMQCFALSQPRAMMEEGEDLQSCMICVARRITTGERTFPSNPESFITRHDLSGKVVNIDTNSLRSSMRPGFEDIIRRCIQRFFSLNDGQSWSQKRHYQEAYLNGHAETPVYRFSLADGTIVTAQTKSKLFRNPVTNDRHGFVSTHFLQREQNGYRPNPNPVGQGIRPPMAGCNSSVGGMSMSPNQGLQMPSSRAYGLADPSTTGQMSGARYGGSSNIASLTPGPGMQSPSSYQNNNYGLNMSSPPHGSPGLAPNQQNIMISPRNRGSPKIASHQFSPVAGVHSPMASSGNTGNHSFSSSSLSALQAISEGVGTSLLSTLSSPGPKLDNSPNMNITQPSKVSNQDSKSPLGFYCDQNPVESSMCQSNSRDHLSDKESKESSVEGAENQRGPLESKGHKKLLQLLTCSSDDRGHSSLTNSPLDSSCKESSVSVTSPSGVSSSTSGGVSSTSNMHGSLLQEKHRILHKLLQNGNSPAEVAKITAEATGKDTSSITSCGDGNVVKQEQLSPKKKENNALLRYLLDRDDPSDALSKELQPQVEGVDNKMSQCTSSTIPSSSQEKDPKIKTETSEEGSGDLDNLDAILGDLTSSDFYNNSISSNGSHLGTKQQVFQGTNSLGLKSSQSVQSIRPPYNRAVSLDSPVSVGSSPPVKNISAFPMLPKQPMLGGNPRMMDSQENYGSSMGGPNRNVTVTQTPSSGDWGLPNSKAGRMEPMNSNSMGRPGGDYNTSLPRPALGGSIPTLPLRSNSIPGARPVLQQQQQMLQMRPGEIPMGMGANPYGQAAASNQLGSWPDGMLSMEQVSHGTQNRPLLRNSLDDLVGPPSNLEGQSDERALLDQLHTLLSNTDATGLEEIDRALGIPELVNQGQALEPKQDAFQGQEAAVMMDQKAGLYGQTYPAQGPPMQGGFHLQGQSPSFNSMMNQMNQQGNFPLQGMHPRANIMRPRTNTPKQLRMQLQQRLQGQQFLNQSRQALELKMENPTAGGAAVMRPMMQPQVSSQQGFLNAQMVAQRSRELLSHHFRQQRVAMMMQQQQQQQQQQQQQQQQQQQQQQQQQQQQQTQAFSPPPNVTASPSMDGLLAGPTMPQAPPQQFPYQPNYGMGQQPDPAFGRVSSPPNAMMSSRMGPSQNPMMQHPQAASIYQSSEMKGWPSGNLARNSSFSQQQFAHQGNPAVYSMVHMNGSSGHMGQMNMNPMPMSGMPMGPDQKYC
# Gli-Sufu block = Gli-Sufu pathway antagonists, primary screen, luciferase luminescence, Sufu-KO-LIGHT cells, uHTS; Sufu-KO-LIGHT fibroblasts, Gli luciferase reporter luminescence; inhibition, % at 5 µM; hit rate 0.74% among 340,000;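 active means inhibition above about 55%, limit read from the data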;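 further: 0% = DMSO-treated cells and 100% = wells with medium but no cells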
# SRC1 inh = SRC1 coactivator transcriptional activity inhibitors, primary screen, cell-based, luminescence | HEK293 GAL4-SRC1 luciferase reporter | inhibition, % at 3.6 µM | hit rate 0.12% among 360,000 | AID 588354, 2011;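 active means inhibition above the campaign mean plus 3 SD, with each screening campaign given its own cutoff, cut at about 60% in these data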;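 further: 0% = DMSO treated cells and 100% = gossypol at 36 µM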
# NCOA2 inhibitor = inhibition of GAL4-SRC2 driven luciferase reporter, primary screen, SRC2 inhibitor project, cell-based, luminescence | Nuclear receptor coactivator 2 (Homo sapiens), Q15596 | HEK293 GAL4-SRC2 luciferase reporter | inhibition, % at 9 µM | hit rate 0.17% among 370,000 | AID 651957, 2012;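 active means inhibition above the mean inhibition of all tested compounds plus 3 SD, set per campaign, cut at about 52% in these data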;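 further: 0% = DMSO treated cells and 100% = cells given Gossypol at 36 µM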
# NR5A2 inv ag = LRH-1 (NR5A2) inverse agonists, primary screen, cell-based, luminescence, HEK293T, StAR-luciferase reporter; Nuclear receptor subfamily 5 group A member 2 (Homo sapiens), O00482; LRH-1 transfected, 24 h; inhibition, % at 3.6 µM; hit rate 0.13% among 360,000; AID 602396, 2012;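 active means inhibition above the mean inhibition of all tested compounds plus 3 SD, cut at about 73% in these data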;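 further: 0% = DMSO wells and 100% = reporter-only cells lacking LRH-1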
# * marks the source's active call; other numbers are inactive results; · = no result given. In the library only some 1.3% were active in any assay of this set; here they are far more common.
SMILES,NR2F2 inh,SRC3 inh,Gli-Sufu block,SRC1 inh,NCOA2 inhibitor,NR5A2 inv ag
CCN(CC)C(=O)c1ccc(NC(=O)c2cn(-c3ccccc3)nc2-c2ccc(OC)cc2)cc1,-10,19,0,-8,-8,5
CCOP(=S)(OCC)Oc1cc(C)nc(C(C)C)n1,2,-19,-10,-18,-7,-2
COC(=O)c1nc(-c2ccc3c(n2)C(=O)C(N)=C(OC)C3=O)c(N)c(-c2ccc(OC)c(OC)c2O)c1C,4,-37,58*,-5,1,1
CC1(C)C(=O)CC[C@@]2(C)C1=CCC1C2CC[C@]2(C)C(=O)CCC12 (some centres not stated),-10,3,8,2,-30,-8
COC(=O)C(Cc1ccc(N(CCCl)CCCl)cc1)N=Cc1ccccc1O (configuration not stated),1,11,64*,-4,7,6
O=C1N[C@@H](Cc2ccccc2)C(=O)N2[C@H]1C[C@H]1c3ccccc3N(OOSc3ccccc3)[C@H]12,-4,-22,-1,-34,6,3
COC(=O)C1=C(c2ccc3ccccc3c2)C[C@@H]2CC[C@H]1N2C(=O)N1CCC(C)CC1,·,-10,29,5,·,-16
CC(=O)OC(C)(C)/C=C/C(=O)C(C)(O)C1C(O)CC2(C)C3CC=C4C(CC(O)C(=O)C4(C)C)C3(C)C(=O)CC12C (configuration not stated),-5,16,87*,-3,62*,47
CCc1ccc(NC(=O)CCNC(=O)N2C[C@H]3C[C@@H](C2)c2cccc(=O)n2C3)cc1,-13,-23,-11,-10,-29,-11
C[CH2][Hg][S]c1ccccc1C(=O)O,-38,-101,76*,-138,-157,-33
CC(C)[C@H]1C(=O)O[C@H](C(C)C)C(=O)N(C)[C@@H](C(C)C)C(=O)O[C@H](C(C)C)C(=O)N(C)[C@@H](C(C)C)C(=O)O[C@H](C(C)C)C(=O)N1C,·,70*,84*,37,·,-15
CC[n+]1c(/C=C/N(C)c2ccccc2)sc2ccc(Cl)cc21,19,50,85*,25,-8,44
Cc1nccc2c1[nH]c1ccc(Br)cc12,-2,29,1,17,15,-1
CC(=O)OC(C)(C)/C=C/C(=O)[C@](C)(O)[C@H]1[C@H](O)C[C@@]2(C)[C@@H]3CC=C4[C@H](C[C@H](O)C(=O)C4(C)C)[C@]3(C)C(=O)C[C@]12C,·,50,88*,16,·,49
COC/C=C1\CN2C3C[C@@H]1[C@H]1COC4=Nc5cc(OC)c(OC)c(OC)c5[C@@]43C[C@@H]12,1,9,1,-5,-11,21
CC(C)n1c(O)c(C=NCc2ccccc2)c(=O)[nH]c1=S,-9,20,-4,-91,0,3
COc1ccc(CC(=O)C2C(=O)N(C)c3ccccc32)cc1OC (configuration not stated),-2,-3,-12,-10,0,-11
O=C(NC1CCCCC1)Oc1cc2oc(=O)sc2cc1Cl,0,-2,5,0,-31,11
O=C1NC(=S)N(c2ccccc2)C(=O)/C1=C/c1ccco1,2,-18,26,-52,0,2
COC(=O)C1C(c2ccc(F)cc2)CC2CCC1N2C (configuration not stated),6,·,·,·,4,·
O=C1CN=C(c2ccc[nH]2)c2cc(Cl)ccc2N1,3,51,15,53,53*,40
O=Cc1cn(Cc2cccc([N+](=O)[O-])c2)c2ccccc12,14,30,-2,41,32,81*
c1ccc2c(c1)[IH]c1ccccc1-2,59*,19,86*,19,-97,67
CCn1nc(/C=C/c2ccccc2)nc2c(=O)n(C)c(=O)nc1-2,30,57,91*,-17,13,-50
CCn1c(NN=O)nc2ccccc21,-7,13,70*,1,-9,-1
SMILES,NR2F2 inh,SRC3 inh,Gli-Sufu block,SRC1 inh,NCOA2 inhibitor,NR5A2 inv ag
CCCc1nc2ccc(Br)cc2c(=O)n1-c1ccc([N+](=O)[O-])c(C(F)(F)F)c1,18,64*,44,35,6,6
COC1=C(C)C(=O)C2=C(C1=O)C(CO)N1C(C#N)C3CC4C(C1C2N1CCOC41)N3C (configuration not stated),1,83*,10,76*,56*,63
c1ccc2c(c1)-c1cccc3cccc-2c13,-2,-31,3,-8,-15,17
Cc1cccc(Cn2cc(C=O)c3ccccc32)c1,5,17,4,13,30,28
Cc1ccc(-n2c(C)nc3cc(Cl)ccc3c2=O)nc1,-33,-74,-12,-125,-46,-98
COc1ccc2c(c1)[nH]c1c(C)nccc12,31,73*,-28,71*,48,38
Cc1c(N=Cc2c(O)n(CCc3ccccc3)c(=O)[nH]c2=O)c(=O)n(-c2ccccc2)n1C,-6,0,6,-34,-17,-1
N=c1c2c(n(Cc3ccc(Cl)cc3Cl)c3c1CCC3)CCCC2,·,43,9,49,·,82*
CN1CCCN(c2ccc([N+](=O)[O-])nc2)CC1,2,2,-7,-14,4,7
CN1CCN(Cc2cc3c(cc2[N+](=O)[O-])OCO3)CC1,28,-2,4,-7,-17,-7
CCC12CCN(CC3(O)CC3)C(Cc3ccc(O)cc31)C2(C)C (configuration not stated),16,·,·,·,13,·
CC(=O)OC(C)(C)/C=C/C(=O)C(C)(O)C1[C@H](O)C[C@@]2(C)C3CC=C4C(CC[C@@H](O)C4(C)C)[C@]3(CO)C(=O)C[C@]12C (some centres not stated),6,27,80*,5,43,20
CC(C)NC1(c2ccccc2)CCCCC1,9,·,·,·,28,·
C[n+]1c(-c2ccccc2)cc(-c2ccc(O)cc2)cc1-c1ccccc1,-4,5,11,-9,-5,16
COc1cc2c(cc1OC)[C@H]1C(=O)c3ccc4c(c3O[C@H]1CO2)C[C@@H](C(C)(C)O)O4,6,-5,14,3,11,10
N#CC(C#N)=NNc1ccc(-n2ccc(C(F)(F)F)n2)cc1,10,45,76*,32,0,30
Cc1cccc(C)c1-n1nnnc1C(CCc1ccccc1)N1CCC(n2c(=O)[nH]c3ccccc32)CC1 (configuration not stated),-22,84*,·,32,-5,-9
CCC(c1nnnn1Cc1ccccc1)N1CCC(n2c(=O)[nH]c3ccccc32)CC1 (configuration not stated),3,31,·,25,1,35

# Compound activity deposited in PubChem by several laboratories.
